From PubChem BioAssay (NCI)
The panel holds about 79,000 compounds, 15% with a hit somewhere; the sample as a whole holds those more often. The source made the active and inactive calls. Rule as the data show it: active = growth inhibition above about 70%; inactive = the rest.

Assays:
[1] = NCI Yeast Anticancer Drug Screen. Data for the mec2-1 strain (AID 157); conditions: S. cerevisiae mec2-1 strain, active compounds read high
Method in brief: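 Cells of the genetically defined mec2-1 yeast strain are incubated with test compound. Inhibition of growth is calculated against vehicle-treated controls.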

[2] = NCI Yeast Anticancer Drug Screen. Data for the rad14 strain (AID 159);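 also: 0% = growth of vehicle-treated control cultures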; conditions: S. cerevisiae rad14 strain growth inhibition, active compounds read high
Method in brief: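 Yeast cells carrying a defined DNA-repair defect were exposed to compounds, and growth inhibition was calculated relative to vehicle-treated control cultures.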

[3] = NCI Yeast Anticancer Drug Screen. Data for the sgs1 mgt1 strain (AID 161);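 also: 0% = growth of cultures given vehicle only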; conditions: S. cerevisiae sgs1 mgt1 strain, active compounds read high
Method in brief: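 Mutant yeast exposed to compound; growth scored against vehicle-only wells.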

[4] = NCI Yeast Anticancer Drug Screen. Data for the CLN2oe strain (AID 163);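 also: 0% = growth of vehicle-only control cultures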; conditions: S. cerevisiae CLN2oe strain, active compounds read high
Method in brief: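 Strain altered in cell-cycle control, incubated with compound; growth compared to solvent-treated controls.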

[5] = NCI Yeast Anticancer Drug Screen. Data for the cln2 rad14 strain (AID 165);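 also: 0% = growth equal to vehicle treated cultures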; conditions: S. cerevisiae cln2 rad14 strain, active compounds read high
Method in brief: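 The screen exposed genetically defined yeast (cln2 rad14) to test compounds and scored growth inhibition relative to vehicle-treated controls.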

[6] = NCI Yeast Anticancer Drug Screen. Data for the bub3 strain (AID 167); conditions: S. cerevisiae bub3 mutant strain, active compounds read high
Method in brief: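 Compounds were applied to a genetically altered yeast strain carrying a cell-cycle control defect. Growth inhibition was scored against vehicle-treated controls.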

[7] = NCI Yeast Anticancer Drug Screen. Data for the wt2 strain (AID 169);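 also: 0% = growth of vehicle-treated yeast cultures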; conditions: S. cerevisiae wt2 strain growth inhibition, active compounds read high
Method in brief: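 Steps: yeast strain treated with compound; growth recorded; inhibition calculated relative to cultures given vehicle alone.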

[8] = NCI Yeast Anticancer Drug Screen. Data for the mlh1 strain (AID 171);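 also: 0% = growth of vehicle-treated control cultures of the same strain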; conditions: S. cerevisiae mlh1 strain growth inhibition, active compounds read high
Method in brief: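 Yeast screen: mutant strain plus compound, growth scored against vehicle control wells.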

[9] = NCI Yeast Anticancer Drug Screen. Data for the sgs1 strain (AID 173);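 also: 0% = growth of vehicle-only control cultures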; conditions: S. cerevisiae sgs1 mutant, active compounds read high
Method in brief: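 Inhibition of yeast growth served as the measure. The mutant strain was treated with each compound, and growth was normalised to cultures receiving vehicle alone.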

[10] = NCI Yeast Anticancer Drug Screen. Data for the mlh1 rad18 strain (AID 175); conditions: S. cerevisiae mlh1 rad18 strain growth inhibition, active compounds read high
Method in brief: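 Compound-treated yeast growth, normalised to vehicle controls. Strain bears defined DNA repair mutations.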

[11] = NCI Yeast Anticancer Drug Screen. Data for the rad18 strain (AID 177); conditions: S. cerevisiae rad18 mutant growth inhibition, active compounds read high
Method in brief: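 Inhibition values reflect reduced yeast growth compared with vehicle-treated controls, using a strain engineered with a DNA damage repair defect.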

[12] = NCI Yeast Anticancer Drug Screen. Data for the rad52 strain (AID 147);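 also: 0% = growth of vehicle-treated control cultures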; conditions: S. cerevisiae rad52 mutant growth inhibition, active compounds read high
Method in brief: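 Genetically altered yeast (DNA damage repair defect) treated with compound; inhibition calculated relative to vehicle.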

[13] = NCI Yeast Anticancer Drug Screen. Data for the wt1 strain (AID 149);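 also: 0% = growth of vehicle-treated wt1 cultures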; conditions: S. cerevisiae wt1 strain (SPY 50644) growth inhibition, active compounds read high
Method in brief: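 Yeast wt1 strain exposed to compounds; growth inhibition measured relative to vehicle-treated controls.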

[14] = NCI Yeast Anticancer Drug Screen. Data for the rad50EPP+ strain (AID 151);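 also: 0% = growth of vehicle-treated control cultures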; conditions: S. cerevisiae rad50 mutant strain, active compounds read high
Method in brief: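 Strain rad50EPP+; compound exposure; % growth inhibition vs vehicle.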

[15] = NCI Yeast Anticancer Drug Screen. Data for the mgt1 strain (AID 153); conditions: S. cerevisiae mgt1 mutant growth inhibition, active compounds read high
Method in brief: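 Read-out: yeast growth inhibition vs vehicle control. Strain mgt1, drawn from a panel altered in DNA damage repair or cell cycle control.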

[16] = NCI Yeast Anticancer Drug Screen. Data for the rad50 strain (AID 155);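 also: 0% = growth of vehicle-only cultures of the same strain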; conditions: S. cerevisiae rad50 strain growth inhibition, active compounds read high
Method in brief: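 Yeast carrying a defined DNA repair defect were exposed to test compounds, and growth was compared with vehicle-treated controls to give percent inhibition.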

[17] = at 5.0 µM (retest, dose inferred, filed as 0.5)
[18] = at 50.0 µM (retest, dose inferred, filed as 5.0)

Measured: growth inhibition

CCOP(=O)(OCC)C(Cc1ccccc1)N=C(c1ccccc1)c1ccccc1 (centres undefined)
active: [1]; at 33.0 µM 97% | [1]; at 50.0 µM 70.5% | [1]; at 100.0 µM 98% | [2]; at 33.0 µM 73% | [2]; at 100.0 µM 98% | [3]; at 50.0 µM 98.8% | [4]; at 33.0 µM 87% | [4]; at 100.0 µM 98% | [5]; at 50.0 µM 97.8% | [6]; at 33.0 µM 88% | [6]; at 50.0 µM 99% | [6]; at 100.0 µM 98% | [7]; at 33.0 µM 97% | [7]; at 100.0 µM 98% | [8]; at 33.0 µM 90% | [8]; at 100.0 µM 98% | [9]; at 33.0 µM 93% | [9]; at 100.0 µM 97% | [10]; at 50.0 µM 98.7% | [11]; at 33.0 µM 87% | [11]; at 100.0 µM 98%
inactive: [1]; [17] -3% | [1]; at 11.0 µM 18% | [1]; [18] 4% | [2]; at 1.2 µM 2% | [2]; at 3.7 µM -6% | [2]; at 11.0 µM -8% | [3]; [17] -14% | [3]; [18] -1% | [4]; at 1.2 µM -50% | [4]; at 3.7 µM -18% | [4]; at 11.0 µM -21% | [5]; [17] -1% | [5]; [18] -1% | [6]; at 1.2 µM -35% | [6]; at 3.7 µM -35% | [6]; [17] -7% | [6]; at 11.0 µM -41% | [6]; [18] -11% | [7]; at 1.2 µM 6% | [7]; at 3.7 µM 6% | [7]; at 11.0 µM -2% | [8]; at 1.2 µM 1% | [8]; at 3.7 µM 0% | [8]; at 11.0 µM 5% | [9]; at 1.2 µM 7% | [9]; at 3.7 µM 10% | [9]; at 11.0 µM 15% | [10]; [17] -18% | [10]; [18] 22% | [11]; at 1.2 µM 8% | [11]; at 3.7 µM 4% | [11]; at 11.0 µM 29%

CCN(CC)CC[n+]1ccc2c(C)c3[nH]c4ccc(O)cc4c3c(C)c2c1
inactive: [12]; at 1.2 µM 13% | [12]; at 3.7 µM 41% | [12]; at 11.0 µM 67% | [13]; at 1.2 µM 0% | [13]; at 3.7 µM -1% | [13]; at 11.0 µM 3% | [13]; at 33.0 µM 4% | [13]; at 100.0 µM 8% | [14]; at 1.2 µM 4% | [14]; at 3.7 µM 16% | [14]; at 11.0 µM 46% | [15]; at 1.2 µM 0% | [15]; at 3.7 µM -1% | [15]; at 11.0 µM 0% | [15]; at 33.0 µM 3% | [15]; at 100.0 µM 8% | [16]; at 1.2 µM 13% | [16]; at 3.7 µM 42% | [16]; [17] 36% | [1]; at 1.2 µM -2% | [1]; at 3.7 µM -13% | [1]; [17] 9% | [1]; at 11.0 µM 9% | [1]; at 33.0 µM 8% | [1]; [18] 4% | [1]; at 50.0 µM -11.9% | [1]; at 100.0 µM 43% | [2]; at 1.2 µM -3% | [2]; at 3.7 µM -5% | [2]; at 11.0 µM 3% | [2]; at 33.0 µM 3% | [2]; at 100.0 µM 60% | [3]; [17] 4% | [3]; [18] 13% | [3]; at 50.0 µM 1.5% | [4]; at 1.2 µM -8% | [4]; at 3.7 µM -4% | [4]; at 11.0 µM -8% | [4]; at 33.0 µM -8% | [4]; at 100.0 µM 16% | [5]; [17] -2% | [5]; [18] 18% | [5]; at 50.0 µM -21.6% | [6]; at 1.2 µM -10% | [6]; at 3.7 µM 3% | [6]; [17] 8% | [6]; at 11.0 µM -5% | [6]; at 33.0 µM -7% | [6]; [18] 6% | [6]; at 50.0 µM -14.8% | [6]; at 100.0 µM 2% | [7]; at 1.2 µM 0% | [7]; at 3.7 µM 0% | [7]; at 11.0 µM -1% | [7]; at 33.0 µM 2% | [7]; at 100.0 µM 26% | [8]; at 1.2 µM -4% | [8]; at 3.7 µM 3% | [8]; at 11.0 µM 1% | [8]; at 33.0 µM 9% | [8]; at 100.0 µM 68% | [9]; at 1.2 µM -2% | [9]; at 3.7 µM -1% | [9]; at 11.0 µM 6% | [9]; at 33.0 µM 9% | [9]; at 100.0 µM 31% | [10]; [17] 7% | [10]; [18] 19% | [10]; at 50.0 µM 27.8% | [11]; at 1.2 µM -2% | [11]; at 3.7 µM -2% | [11]; at 11.0 µM 3% | [11]; at 33.0 µM 12% | [11]; at 100.0 µM 58%
active: [12]; at 33.0 µM 87% | [12]; at 100.0 µM 95% | [14]; at 33.0 µM 88% | [14]; at 100.0 µM 91% | [16]; at 11.0 µM 72% | [16]; at 33.0 µM 89% | [16]; [18] 87% | [16]; at 50.0 µM 95% | [16]; at 100.0 µM 93%

COc1ccc(OC)c2cc3ccccc3cc12
inactive: [12]; at 1.2 µM 11% | [12]; at 3.7 µM -9% | [12]; at 11.0 µM 6% | [12]; at 33.0 µM 10% | [12]; at 100.0 µM 17% | [13]; at 1.2 µM -19% | [13]; at 3.7 µM -19% | [13]; at 11.0 µM -12% | [13]; at 33.0 µM -8% | [13]; at 100.0 µM -4% | [14]; at 1.2 µM -13% | [14]; at 3.7 µM 7% | [14]; at 11.0 µM 46% | [14]; at 33.0 µM 52% | [14]; at 100.0 µM 60% | [15]; at 1.2 µM 25% | [15]; at 3.7 µM 14% | [15]; at 11.0 µM 15% | [15]; at 33.0 µM 18% | [15]; at 100.0 µM 24% | [16]; at 1.2 µM -1% | [16]; at 3.7 µM -1% | [16]; [17] 52% | [16]; at 11.0 µM 10% | [16]; at 33.0 µM 17% | [16]; at 100.0 µM 4% | [1]; at 1.2 µM -5% | [1]; at 3.7 µM -11% | [1]; [17] 63% | [1]; at 11.0 µM -6% | [1]; at 33.0 µM 21% | [1]; at 100.0 µM 8% | [2]; at 1.2 µM -4% | [2]; at 3.7 µM -6% | [2]; at 11.0 µM -3% | [2]; at 33.0 µM 4% | [2]; at 100.0 µM 18% | [3]; [17] -24% | [3]; [18] 27% | [4]; at 1.2 µM 12% | [4]; at 3.7 µM 14% | [4]; at 11.0 µM 16% | [4]; at 33.0 µM 19% | [4]; at 100.0 µM 3% | [5]; [17] 46% | [5]; [18] 51% | [5]; at 50.0 µM 39.6% | [6]; at 1.2 µM 22% | [6]; at 3.7 µM 8% | [6]; [17] 36% | [6]; at 11.0 µM 22% | [6]; at 33.0 µM 33% | [6]; [18] 64% | [6]; at 100.0 µM 32% | [7]; at 1.2 µM -23% | [7]; at 3.7 µM -28% | [7]; at 11.0 µM -16% | [7]; at 33.0 µM -8% | [7]; at 100.0 µM 9% | [8]; at 1.2 µM 14% | [8]; at 3.7 µM 9% | [8]; at 11.0 µM 8% | [8]; at 33.0 µM 20% | [8]; at 100.0 µM 19% | [9]; at 1.2 µM -12% | [9]; at 3.7 µM -12% | [9]; at 11.0 µM -5% | [9]; at 33.0 µM -1% | [9]; at 100.0 µM 7% | [10]; [17] 48% | [11]; at 1.2 µM 5% | [11]; at 3.7 µM 4% | [11]; at 11.0 µM 21% | [11]; at 33.0 µM 24% | [11]; at 100.0 µM 50%
active: [16]; [18] 81% | [16]; at 50.0 µM 74.3% | [1]; [18] 87% | [1]; at 50.0 µM 85.2% | [3]; at 50.0 µM 73.1% | [6]; at 50.0 µM 89.7% | [10]; [18] 81% | [10]; at 50.0 µM 70.2%
